Results as given in PubChem BioAssay AID2717 (Broad Institute, 2010).
The campaign covered roughly 300,000 compounds. About 3,200 (1.1%) were called active. Many of the other results were omitted from the sample, so actives are more common in it than they were. Values without a mark were called inactive. Rule as the data show it: active = inhibition above about 75%; inconclusive = no clear call, values can overlap the other calls; inactive = below that; tested in HMLE shEcad cells.

Assay: growth suppression of cancer stem-like cells – cell-based, luminescence, primary screen (AID 2717)
Details: cancer stem cell-like cells viability, at 7.5 µM, hits give high values

SMILES	inhibition
O=C(Nc1cc(-c2ccccc2)nn1-c1ccccc1F)c1ccc([N+](=O)[O-])cc1	1.45%
Cc1ccc2c(N)c(C(=O)c3ccccc3)sc2n1	45.8%
Cc1c(Cl)c([N+](=O)[O-])nn1CCCC(=O)Nc1cc(Cl)ccc1Cl	-11.4%
Fc1ccc(/C=N/Nc2nc(-c3cccnc3)nc3ccccc23)cc1	5.78%
Cc1nn(-c2ccccc2)c(C)c1NC(=O)COc1ccc(Cl)cc1Cl	22.1%
CC(Sc1ccccc1F)C(=O)Nc1cccc(S(=O)(=O)N2CCOCC2)c1 (configuration not stated)	-6.48%
CCCCC(=O)Nc1ccc(C(=O)Nc2cc(C(F)(F)F)ccc2Cl)cc1	5.17%
O=C(CSc1nnc(-c2ccncc2)o1)Nc1cccc(Cl)c1	7.36%
O=C(CC1SCCNC1=O)Nc1ccc(Cl)c(Cl)c1 (configuration not stated)	-15.9%
Cc1ccc(C(=O)OCC(=O)NCc2cc(C)c(O)c(C)c2)cc1S(=O)(=O)N1CCCCC1	-3.22%
O=C(Nc1cccc(S(=O)(=O)N2CCCCC2)c1)c1cncc(Br)c1	-3.28%
CN(C(=O)COC(=O)CCCc1c[nH]c2ccccc12)c1c(N)n(Cc2ccccc2)c(=O)[nH]c1=O	-11.7%
NC(=O)CC(NC(=O)Cc1ccc(Br)cc1)c1ccc(NC2CC3CCC2C3)c([N+](=O)[O-])c1 (configuration not stated)	85% (active)
O=C(COC(=O)c1ccc(F)c(S(=O)(=O)N2CCOCC2)c1)NCc1ccc2c(c1)OCO2	8.38%
O=C(COC(=O)c1cc[n+]([O-])cc1)Nc1ccc(Cl)c(C(F)(F)F)c1	13.8%
CSc1ccc(/C=N\NC(=O)COc2ccc(Cl)cc2Br)cc1	-0.83%

SMILES	inhibition
CC1CCCCN1CCCNc1ccc(C(CC(N)=O)NC(=O)c2ccccc2)cc1[N+](=O)[O-] (configuration not stated)	6.07%
CC(OC(=O)c1cc2ccccc2[nH]1)C(=O)N(C)c1ccccc1 (configuration not stated)	-15.8%
Cc1cccc2cc3c(N)c(C(=O)N4CCCc5ccccc54)sc3nc12	85.3% (active)
O=C(O)CCn1cc(/C=C/C(=O)c2ccc(Cl)cc2)c(-c2cccc(Br)c2)n1	78.2% (active)
NS(=O)(=O)c1cccc(NC(=O)COC(=O)c2cc([N+](=O)[O-])ccc2N2CCCC2)c1	8.24%
COc1ccc(N=Nc2ccc(O)c(P(=O)(c3ccccc3)c3ccccc3)c2)cc1	13.4%
COc1cc(OC)cc(C(=O)NCC(=O)OCC(=O)NC(C)CCc2ccccc2)c1 (configuration not stated)	-13.2%
O=S(=O)(Nc1ccc(O)c2ccccc12)c1ccc(OC(F)(F)F)cc1	106% (active)
COc1ccccc1N1CCN(C(=O)CSc2ncnc3c2cnn3-c2ccc(C)c(C)c2)CC1	75.8% (active)
COc1ccc(/C=C/C(=O)Nc2cccnc2)cc1OC	4.4%
COc1cc(/C=C/C(=O)Nc2ccc(OC)c(S(=O)(=O)N3CCOCC3)c2)ccc1OCC#N	42.4%
CC(C)c1ccc(Cc2nnc(NCCCO)[nH]c2=O)cc1	13.6%
COCCN(C(=O)c1ccco1)c1nnc(-c2ccc(OC)cc2)s1	-23%
O=C(COC(=O)c1ccc(O)cc1O)c1ccc2c(c1)OCCO2	8.44%
Cc1cccc(N=C2NC(=O)/C(=C/c3cn(C)c4ccccc34)S2)c1	47.4%
CCN1CCN(CCNC(=O)c2ccc(/C=C3/Sc4ccccc4N(Cc4cccc(C)c4)C3=O)cc2)CC1	102% (active)
